# Source: PubChem
# FBPA Giardia inh = qHTS Assay for Inhibitors of Fructose-1,6-bisphosphate Aldolase from Giardia Lamblia. Potency, µM (top dose mostly 59.6 µM), for the others: at the highest dose activity, negative = inhibition, actives largely listed as inhibitors. 290,000 tested, 0.71% active. purified Giardia FBPA. AID 2451, 2010. A8B2U2; also: potency is read from the fitted curve at half-maximal effect; % is scaled to controls: 0 for no effect and ±100 for the full control effect; nearly all actives have a fitted effect of over 55% in size
# Target sequence (A8B2U2 whole entry, looked up): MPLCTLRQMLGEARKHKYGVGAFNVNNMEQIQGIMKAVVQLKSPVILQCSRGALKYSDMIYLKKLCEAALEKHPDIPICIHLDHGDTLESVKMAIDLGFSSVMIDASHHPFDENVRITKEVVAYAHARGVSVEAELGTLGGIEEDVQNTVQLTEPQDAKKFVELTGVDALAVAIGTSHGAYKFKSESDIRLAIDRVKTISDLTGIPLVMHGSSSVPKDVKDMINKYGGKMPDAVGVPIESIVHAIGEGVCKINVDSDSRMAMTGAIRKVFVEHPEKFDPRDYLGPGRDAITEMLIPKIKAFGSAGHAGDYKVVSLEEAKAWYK
#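 Giardia FBPA (40 nM reagent) was preincubated 10 min at RT with compound (up to 57.5 uM final), then substrate plus GAPDH/TPI/NAD/arsenate coupling system with diaphorase/resazurin was added; resorufin fluorescence (525/598 nm) was read after 20 min.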
# CHX counter = Cycloheximide Counterscreen for Small Molecule Inhibitors of Shiga Toxin | cell reporter, cycloheximide protein synthesis inhibition counterscreen | 300,000 tested, 12% active | max response, %; in the data active = max response mostly above about 13%, no sharp cut-off; inactive = mostly below about 14%; also: read at 38.3 µM for the half of the compounds with a filed dose; 0% is about no effect
# Shiga toxin inh = A qHTS for Small Molecule Inhibitors of Shiga Toxin. Vero cells, Shiga toxin protein synthesis inhibition reporter. inhibition, % at 38.7 µM. 290,000 tested, 9.2% active; in the data active = inhibition mostly above about 28%, no sharp cut-off; inactive = mostly below about 43%; also: 0% is about no effect
# LmPK inhibitor = qHTS Assay for Inhibitors of Leishmania Mexicana Pyruvate Kinase (LmPK) | purified LmPK, Kinase-Glo ATP luminescence, 1 h | Potency, µM (top dose mostly 57.5 µM), for the others: top-dose activity change, negative = inhibition, most hits filed as inhibitors | 290,000 tested, 0.37% active | AID 1721, 2009; also: potency is read from the fitted curve at half-maximal effect; % is scaled to controls: 0 for no effect and ±100 for the full control effect
#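 Purified LmPK (0.1 nM) converted ADP (0.1 mM) to ATP with PEP (0.5 mM) in imidazole buffer pH 7.2 with KCl and MgCl2, 1 h at room temperature. ATP was read by Kinase-Glo luminescence; data normalized to uninhibited and no-enzyme controls.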
# NS1 function inh = qHTS Assay for Inhibitors of Influenza NS1 Protein Function; Potency, µM (doses to about 46.1 µM), for inactives: at the highest dose activity, positive = more growth; 270,000 tested, 0.4% active; AID 2326, 2010; calls by dose curve; also: potency is read from the fitted curve at half-maximal effect; actives are rising curves; nearly all actives have a fitted effect of over 50% in size
#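 S. cerevisiae expressing influenza A NS1, grown in glucose, washed, then diluted 1:100 into pH 6.0 -URA galactose medium with 23 nl compound. Growth recovery read as OD600; NS1-free strain serves as control.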
# The depositor's hits bear a star; ? = inconclusive; / = no result given; + = active, no number; [ ] = dose if it differs, or a comment. Most compounds without a hit are left out; they make up all but 14% or so of the library. Unless noted, calls follow the shape of the dose curve; as a rule, active = well fitted curve in the direction sought with a large enough effect; inconclusive = small, poorly fitted or top-dose-only effect, or another doubt; inactive = no such curve, though single readings can be large; an effect the other way counts as inactive or inconclusive.
SMILES,FBPA Giardia inh,CHX counter,Shiga toxin inh,LmPK inhibitor,NS1 function inh
O=C1N=C(N2CCOCC2)S/C1=C1\C(=O)N(Cc2ccccc2)c2ccccc21,3.4%,14.6,23.8,0.4%,4.1%
O=C(Nc1ccc(-c2noc(-c3cccs3)n2)cc1)c1cccnc1,-3.0%,26.6*,59.0*,6.9%,-8.9%
COc1ccccc1N1CCN(S(=O)(=O)CCNC(=O)c2ccccc2Br)CC1,-3.4%,-0.9,-4.9,2.9%,5.2%
Brc1ccc(N=NNc2ccccc2)cc1,1.0%,35.2*,92.3*,-4.1%,0.1%
Cn1nccc1C(=O)NC1CCCc2c1cnn2-c1ccc(C(C)(C)C)cc1 (stereo not given),/,10.6,10.1,-1.4%,-50.5%
COc1ccccc1-c1ccc(/C=N/O)o1,-20.6%,10.7,36.3,-0.3%,-44.4%
Cc1cc(NC(=O)CSc2nc3ccccc3cc2C#N)no1,4.3%,17.4,39.0*,-4.3%,-13.0%
Cc1cccc(N2CN=C3SCC(=O)N3C2)c1,2.2%,-0.9,-4.9,3.1%,-0.2%
CCOC(=O)c1cn2nc(SCc3ccccc3)nc2nc1C,2.3%,39.2*,52.0*,2.8%,-31.8%
CCCC(CCC)=NNC(=O)c1ccccc1F,-7.6%,18.8,16.6,1.6%,/
CC(C)(C)SCCNC(=O)c1ccc(NS(C)(=O)=O)cc1,6.0%,16.4*,36.1*,4.6%,-6.3%
COC(=O)c1ccccc1NC(=O)CSc1nccn1C,-26.4%,13.7,-14.3,3.2%,3.2%
O=C(N/N=C/c1cccc2ccccc12)c1ccncc1,-1.1%,14.3,14.8,-5.1%,-18.4%
COc1cc(/C=C(\C#N)c2nc3ccc(C)cc3[nH]2)cc([N+](=O)[O-])c1O,-26.0%,29.5*,56.3*,-4.3%,0.9%
C=CCOC(=O)C1=C[C@@H](c2ccc3c(c2)OCO3)C[C@@H](OCc2ccc(CO)cc2)O1,-15.3%,19.4*,81.7*,1.2%,-5.6%
c1ccc(-c2ccc(OCCOCCn3cncn3)cc2)cc1,0.0%,34.6*,56.9*,-14.4%,-46.6%
COC(=O)C1=C(Nc2ccccc2NS(=O)(=O)c2ccc(C(F)(F)F)cc2Cl)CSC1,-26.3%,5.1,9.6,-2.1%,19.2%
CCN(CC)S(=O)(=O)c1ccc2oc(C(=O)NCCCN3CCOCC3)c(C)c2c1,-0.1%,-1.7,-5.7,-3.1%,-3.0%
NC(=O)c1cc2c(s1)-c1cc(Cl)ccc1SC2,2.5%,20.0*,50.7,2.0%,-12.1%
O=C1/C(=C\c2ccc([N+](=O)[O-])cc2)N2CCC1CC2,3.2%,12.4,-19.4,-1.4%,-17.7%
COc1ccc(Cl)cc1-c1nc(-c2ccc(NC(=O)c3cccs3)cc2)no1,-0.2%,85.2*,34.3*,-25.6%,-5.9%
Cc1ccc(NC(=O)COC(=O)Cn2c(C)csc2=O)cc1C,4.2%,15.6,9.5,2.8%,-9.6%
C/C(=N\NC(=O)COc1ccccc1[N+](=O)[O-])c1cccs1,-1.1%,43.3*,65.7*,0.4%,/
COC(=O)C1=C(C)NC(=S)NC1c1ccc(OCC(=O)N2CCCCC2)c(OC)c1 (stereo not given),/,1.2,-34.7,-6.1%,5.1%
Cc1cc(C(=O)CSc2nc3ccccc3[nH]2)c(C)n1CC1CCCO1 (stereo not given),-0.1%,21.2,90.1,-4.1%,-12.8%
SMILES,FBPA Giardia inh,CHX counter,Shiga toxin inh,LmPK inhibitor,NS1 function inh
Cc1nc2c(-c3ccccc3)c(C)nn2c(N)c1-c1ccccc1,-4.1%,49.3*,28.6*,2.4%,-19.9%
Cc1ccccc1/C=C\c1nc2ccccc2c(=O)[nH]1,0.0%,45.8*,89.2*,-29.2%,-7.5%
O=C(Nc1cc2c(oc1=O)CCCC2=O)c1cccc(Cl)c1,-0.6%,15.4,61.3*,-7.7%,-2.9%
C/C(=C\C(=O)c1ccc(Br)cc1)NNC(=O)c1ccc(O)cc1,4.4%,27.0*,50.0*,-2.2%,14.2%
CC(=O)Oc1ccc(Cl)cc1/C=C/c1ccc2ccccc2n1,1.5%,37.4*,75.8*,0.3%,-24.4%
O=C(Nc1cccc(-c2nc3cccnc3s2)c1)c1cccnc1Cl,-8.9%,17.6*,30.9*,0.3%,-64.6%
Cc1ccc2[nH]c(C(F)(F)F)cc(=O)c2c1,-21.9%,14.4,-1.0,-13.2%,-7.0%
O=C(O)c1cccc(S(=O)(=O)Nc2ccc(OCc3ccccc3)cc2)c1,-3.8%,-2.5,2.4,6.5%,29.2%
CCNC(=S)Nc1ccc(N2CCCCC2)cc1,-8.2%,24.9*,34.0,-1.4%,/
Cc1c(C(=O)Nc2ccc(N3CCOCC3)cc2)oc2ccccc12,-6.6%,39.6*,96.6*,-0.4%,-2.4%
Nc1cc(=O)[nH]c(SCC(=O)Nc2nc3ccc([N+](=O)[O-])cc3s2)n1,11.8%,0.7,3.4,-2.4%,5.2%
CSc1nnc(N2C(=O)C(O)=C(C(=O)c3ccc(C)o3)C2c2ccc(C)cc2)s1 (stereo not given),/,34.8*,95.4*,-3.8%,4.8%
Cc1cc(C)nc(NC(=O)/C=C/c2ccc3c(c2)OCO3)c1,0.5%,52.0*,66.2*,-8.1%,11.9%
CC(C)CN1CCC(=O)N([C@H](CSc2ccc(Br)cc2)c2ccccc2)CC1,14.2%,-2.2,26.8,6.3%,-2.2%
COc1cccc(C(=O)OC(C)CN2CCCC2)c1 (stereo not given),-6.5%,-3.1,-12.8,-6.5%,-6.2%
NC(=O)c1oc2ccccc2c1NC(=O)c1ccc(F)cc1,1.5%,-2.4,-0.4,1.5%,-24.2%
COc1c(CC(=O)c2cc3c(cc2O)OC(C)(C)C(O)C3)ccc2c1C=CC(C)(C)O2 (stereo not given),-11.2%,/,/,/,/
O=C(CN1CCCC1)Nc1ccc(OC(F)(F)F)cc1,?,19.6*,/,1.8%,7.4%
O=C(NC(=S)Nc1cccc([N+](=O)[O-])c1)C1CCCC1,-9.2%,33.9*,52.2*,-3.9%,-16.9%
C/C(=N\O)c1ccc2c3c([nH]c2c1)CCCC3,-23.7%,65.2*,19.9*,-2.1%,-93.4%
COc1ccc(C(=S)N2CCOCC2)cc1OC(=O)c1ccc(C)cc1,/,-5.4,-9.9,-1.4%,-32.2%
Cc1cccc(NC(=O)CSc2ccc(-c3cccs3)nn2)c1C,5.2%,13.3*,10.8,-1.4%,2.8%
O=C(COc1ccccc1[N+](=O)[O-])NCc1cccnc1,0.9%,-1.9,3.4,-5.1%,19.0%
COc1ccccc1N1CCN(C(=O)c2cn(C)c3ccc(S(=O)(=O)N4CCOCC4)cc3c2=O)CC1,12.6%,-5.1,-5.4,0.9%,-10.3%
Cn1ncc(Cl)c(Oc2ccc(C(C)(C)C)cc2)c1=O,-5.3%,20.3*,-3.9,0.6%,-21.5%
CC(=O)c1c(C)[nH]c(C(=O)Nc2ccc(Cl)c(S(=O)(=O)N(C)C)c2)c1C,-5.9%,23.9*,108.9*,0.4%,-0.4%
O=C(COc1c(Br)cc(Br)cc1Br)N/N=C/c1ccco1,/,-2.1,-2.0,-9.2%,7.5%
COC(=O)[C@@]1(Cc2ccc(OC)cc2)[C@H]2c3cc(C(=O)N4CCCC4)n(Cc4nc5ccccc5[nH]4)c3C[C@H]2CN1C(=O)c1ccccc1,-8.2%,/,/,/,/
